Test results as given in PubChem BioAssay AID1863 (Southern Research Specialized Biocontainment Screening …, 2009).
About 480 (0.16%) of roughly 300,000 compounds were called active.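 The calls were made as follows: active = inhibition over 29.93%, a cutoff 3 SD above the screen mean, later confirmed by dose response; inconclusive = inhibition over 29.93% but no dose response follow-up; inactive = inhibition at most 29.93% or unconfirmed.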 These entries were drawn from the full list. Entries with a potency or affinity are not part of this list.

Assay: inhibitors of PhoP regulon expression, primary screen, Salmonella Typhimurium, GFP reporter (AID 1863);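 also: 0% = low Mg2+ inducing control and 100% = high Mg2+ repressing control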
Details: S. Typhimurium PhoP-regulated promoter GFP reporter, 4 h; at 50 µM; active compounds read high

inhibition, inactive:
Cc1ccc(C2=NN(CC(=O)NCc3ccccn3)C(=O)CC2)cc1 15.1%
O=C(Nc1cccc(Cl)c1)NC1CCS(=O)(=O)C1 (configuration not stated) 0.08%
CCCCCC[N+](C)(C)CC/C=C1/c2ccccc2Sc2ccc(Cl)cc21 -5.82%
CCCCCCCCCCC[N+](C)(C)CC/C=C1/c2ccccc2Sc2ccc(Cl)cc21 0.18%
CCC(Sc1ccccc1C(=O)O)C(=O)O (configuration not stated) -0.12%
O=C(O)c1ccccc1SSc1ccccc1C(=O)O -0.72%
O=C1C(Cl)=C(Nc2ccccc2)C(=O)c2ccccc21 4.63%
CCNC1=C(Cl)C(=O)c2ccccc2C1=O 22.7%
O=C(CCCN1C(=O)c2ccccc2C1=O)Nc1ccccn1 -1.86%
CCC1(c2ccccc2)NC(=O)N(CC(=O)Nc2cc(S(=O)(=O)N3CCOCC3)ccc2OC(C)C)C1=O (configuration not stated) -0.1%
COc1ccc(C(=O)CCC(=O)NCCc2c[nH]c3ccccc23)cc1 8.52%
Cc1cccc(NS(=O)(=O)c2cccs2)c1 16.6%
Cc1nc([N+](=O)[O-])c(Br)n1CC(=O)c1ccc(F)cc1 7.24%
Cc1nc([N+](=O)[O-])c(Br)n1CC(=O)c1ccc(Br)cc1 8.26%
Nc1cc(Nc2ccccc2)c2nonc2c1[N+](=O)[O-] -3.49%
O=[N+]([O-])c1c(Nc2ccccc2O)cc(Cl)c2nonc12 16.1%
Nc1cc(N2CCCCCC2)c2nonc2c1[N+](=O)[O-] -3.85%
O=[N+]([O-])c1c(Nc2ccc(O)cc2)cc(Cl)c2nonc12 20%
Cc1c(NC(=O)c2ccc(S(=O)(=O)N3CCOCC3)cc2)c(=O)n(-c2ccccc2)n1C -7.51%
OCCC1CN(Cc2cccn2-c2ccccn2)CCN1C1CCCC1 (configuration not stated) -4.15%
COc1ccccc1C(c1nnnn1C1CCCC1)N1CCN2CCCC2C1 (configuration not stated) 2.8%
CCC1(C)Cc2c(sc3nc(SCC(=O)c4ccccc4)[nH]c(=O)c23)CO1 (configuration not stated) -14.9%
Nc1nonc1C(=O)N/N=C/c1ccc(Br)o1 -2.96%
Nc1nonc1-n1nnc(C(=O)N/N=C/c2ccc(Br)cc2)c1CSC1=NCCS1 44.3%
Nc1nonc1C(=O)N/N=C/c1cc2c(cc1Br)OCO2 3.06%
Nc1nonc1-n1nnc(C(=O)N/N=C/c2c(Cl)cccc2Cl)c1CSC1=NCCS1 6.32%
O=C(NCc1ccco1)C1CCCN(S(=O)(=O)c2ccc(Cl)cc2)C1 (configuration not stated) 0.1%
